KCNQ2 enhance: enhances the rat KCNQ2 potassium channel | O88943 | CHO-K1 KCNQ2, FluxOR thallium flux fluorescence; active compounds read high | B-score at 10 µM | 310,000 compounds, 0.54% hits;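 active = fluorescence ratio B-score at least 3 SD of library B-scores, with initial fluorescence B-score within 3 of them, cut at about 5.3 in these data; same plate scores as AID 2156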;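 note: B-score of peak minus minimum over baseline fluorescence ratio after K+ and Tl+ stimulus; positive B-score means potentiation of KCNQ2 with more thallium influx and brighter signal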
KCNQ2 inh: KCNQ2 (rat) channel inhibition | O88943 | CHO-K1 KCNQ2, FluxOR thallium flux, 20 min; active compounds read low | B-score at 10 µM | 310,000 compounds, 1.1% hits;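 active = fluorescence ratio B-score at most minus 3 library SDs, with starting brightness B-score within 2 library SDs, cut at about -5.5 in these data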
Starred values were filed as active, the others as inactive; i = inactive; x = no result shown. In the library only some 1.6% were active in any assay of this set; here they are far more common.

SMILES | KCNQ2 enhance | KCNQ2 inh
COc1cc(-c2nnc(SCC(=O)N3c4ccccc4Sc4ccccc43)o2)cc(OC)c1OC | x | i
COC(=O)c1csc(S(=O)(=O)N2CCOCC2)c1OC | x | i
CC[C@@H](NS(=O)(=O)c1ccc(C)cc1)C(=O)Oc1ccc2c3c(c(=O)oc2c1)CCC3 | 0.64 | i
Cc1[nH]n(-c2nc(-c3ccc(Cl)cc3)cs2)c(=O)c1N=Nc1ccc(O)cc1 | x | i
CC(C)C[C@H]1CN=C(Nc2ccccc2)N1CCCC1CCCC1 | x | i
Cc1ccc(C2=NNC3(CCOC(C)(C)C3)S2)cc1 (stereo not drawn) | x | i
CCOC(=O)/C(=C/c1ccc(OC(=O)c2ccncc2)cc1)C(C)=O | -5.7 | -5.7*
COc1ccc2ccc(OC)c(/C=N/n3cnnc3)c2c1 | 0.07 | i
O=C(c1ccccc1)N(Cc1ccccc1)Cc1ccccc1 | -6.3 | -6.3*
COc1cccc(CNc2cc(C)ccn2)c1O | 0.73 | i
CC(C)(CNC(=O)COc1ccccc1Cc1ccccc1)N1CCOCC1 | x | i
O=C(Nc1ccc(F)cc1)Nc1ccccc1N1CCCCC1 | 1.5 | i
COc1cccc(NC(=O)c2cccc(C(=O)Nc3cccc(OC)c3)c2)c1 | 0.78 | i
CCN(CC)c1ccc(S(=O)(=O)Nc2cc(Cl)ccc2Cl)cc1NC(=S)NC(=O)C1CCCC1 | -7.1 | -7.1*
O=c1c2cnn(-c3ccccc3)c2nc(-c2cccs2)n1-c1cccc(Cl)c1 | -7.5 | -7.5*
O=C(/C=C/c1ccc(Cl)c(C(F)(F)F)c1)N1CCN(c2ccccn2)CC1 | x | i
Cc1ccc(-n2nnnc2SCC(=O)N2CCCCC2)cc1 | x | i
COC(=O)c1cn(NC(=O)Cc2ccc(Cl)cc2)c(=O)c2ccccc12 | 18* | i
O=C1C2ON(c3ccccc3)C(c3cccnc3)C2C(=O)N1Cc1ccccc1 (stereo not drawn) | x | i
C=CCn1c(=O)c2c(nc3n2CC(C)CN3Cc2ccccc2)n(C)c1=O (stereo not drawn) | 0.7 | i
COc1ccc(CNC(=S)Nc2ccccc2Cl)cc1 | 0.11 | i
COc1ccccc1NC(=O)N1CCCC(c2nc3c(nnn3Cc3ccc(C)cc3)c(=O)[nH]2)C1 (stereo not drawn) | -6.2 | -6.2*
Cc1ccc(S(=O)(=O)CCC(=O)Oc2ccc(-c3nnco3)cc2)cc1 | x | i
COc1ccc(C(=O)Nc2ccccc2C(=O)N/N=C/c2cccc3ccccc23)cc1 | -5.8 | -5.8*
COCC(C)NS(=O)(=O)c1ccc(C(=O)NC(Cc2ccccc2)c2ccccc2)cc1 (stereo not drawn) | -7.8 | -7.8*
SMILES | KCNQ2 enhance | KCNQ2 inh
CCOC(=O)c1c(N)sc(-c2ccccc2)c1C | x | i
COc1ccc(-c2cc(C(=O)N(C)Cc3ccccc3F)c3ccccc3n2)cc1OC | x | i
CN1C(=O)NC(c2cccc(F)c2)C2=C1CC(C)(C)CC2=O (stereo not drawn) | 1.6 | i
Cc1ccc(NCc2nnc(SCC(=O)c3ccccc3)n2Cc2ccco2)c(C)c1 | -7.8 | -7.8*
O=C(Cn1nnc(-c2cccc(C(F)(F)F)c2)n1)N1CCCCCC1 | 12* | i
CCCCS(=O)CC(COC)OC(=O)c1ccccc1 (stereo not drawn) | 0.03 | i
CC1CCC2(CC1)NC(=O)N(Cc1cccc(C(F)(F)F)c1)C2=O (stereo not drawn) | 1.7 | i
N#CCCN/N=C(\Cc1nc2ccccc2[nH]1)c1ccccc1 | x | i
O=C1NN(c2ccccc2)C(=O)/C1=C/c1coc2ccccc2c1=O | x | i
COc1cc(NC(=S)NCc2cccnc2)cc(OC)c1OC | 0.03 | i
COC(=O)Cc1ccc(NC(=S)NCCC(C)C)cc1 | x | i
COc1ccc(CCNC(=O)CSc2cccc3cccnc23)cc1OC | -6.3 | -6.3*
CC(C)c1c(C(=O)N/N=C/c2cccc3ccccc23)nnn1-c1nonc1N | x | i
COc1cc(CNCCc2ccccc2F)ccc1OCc1ccc(Cl)nc1 | 0.04 | i
COc1ccc(CN(CCN(C)C)c2ccccn2)cc1 | 1.3 | i
Cc1cccc(Nc2nnc(SCC(=O)NC3CCCc4ccccc43)s2)c1C (stereo not drawn) | -5.9 | -5.9*
Clc1ccccc1CSc1snnc1-c1ccccc1 | -5.5 | -5.5*
CC12CCC(=O)N1C(C(=O)O)Cc1c2[nH]c2ccccc12 (stereo not drawn) | x | i
NS(=O)(=O)c1ccc(CCNC(=O)c2ccc([N+](=O)[O-])s2)cc1 | x | i

Screens from PubChem.
